SNCA expr inhib = reduces expression of the alpha-synuclein gene; HEK-293 SNCA-luciferase knock-in, luminescence, 24 h; Potency, µM (doses to about 57.2 µM), inactives show at the top dose activity change, negative = inhibition, actives largely listed as inhibitors; 140,000 compounds, 0.17% hits; AID 1671194;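 further: potency means the concentration at half of the fitted maximal effect; plate controls were DMSO cells for no effect and cell-free wells for full effect; nearly all actives have a fitted effect of over 45% in size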
HEK293 viab = counter-screen for SNCA expression inhibitors: cell viability; Potency, µM (top dose mostly 57.1 µM), for inactives: top-dose activity change, negative = cytotoxicity, actives largely listed as cytotoxic; HEK-293-SNCA-luc viability, GF-AFC fluorescence, 24 h; 150,000 compounds, 0.12% hits;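 further: potency means the concentration at half of the fitted maximal effect; 0% = DMSO-treated cells and -100% = medium-only wells without cells; nearly all actives have a fitted effect of over 30% in size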
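Cytotoxicity counterscreen: after 24 h compound treatment of genome-edited SNCA-luciferase HEK-293 cells, live-cell protease substrate GF-AFC read by fluorescence after 30 min; activity scaled between DMSO (0%) and medium-only (-100%), curves Hill-fitted.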
HEK cytotox = HEK 293 cell cytotoxicity; HEK 293 viability, ATP luminescence (CellTiter-Glo), 48-72 h; Potency, µM (highest dose often 115 µM), without a hit: at the highest dose activity change, negative = cytotoxicity, usual class: inhibitors; 94,000 compounds, 6.6% hits; AID 1345083; further: potency means the concentration at half of the fitted maximal effect; nearly all actives have a fitted effect of over 60% in size
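Pintool-delivered compounds were incubated with HEK 293 cells (250 cells/well) at 37 degree Celsius for 48 or 72 hr. ATP-dependent luminescence (CellTiter-Glo) then reported remaining viable cells.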
Luciferase inh = Photinus pyralis luciferase inhibition; P08659; purified P. pyralis luciferase, luminescence, biochemical; Potency, µM (series often up to 115 µM), hits mostly inhibitors; 76,000 compounds, 2.5% hits; AID 1347043; further: potency means the concentration at half of the fitted maximal effect; nearly all actives have a fitted effect of over 65% in size
Target sequence (P08659 whole entry, looked up): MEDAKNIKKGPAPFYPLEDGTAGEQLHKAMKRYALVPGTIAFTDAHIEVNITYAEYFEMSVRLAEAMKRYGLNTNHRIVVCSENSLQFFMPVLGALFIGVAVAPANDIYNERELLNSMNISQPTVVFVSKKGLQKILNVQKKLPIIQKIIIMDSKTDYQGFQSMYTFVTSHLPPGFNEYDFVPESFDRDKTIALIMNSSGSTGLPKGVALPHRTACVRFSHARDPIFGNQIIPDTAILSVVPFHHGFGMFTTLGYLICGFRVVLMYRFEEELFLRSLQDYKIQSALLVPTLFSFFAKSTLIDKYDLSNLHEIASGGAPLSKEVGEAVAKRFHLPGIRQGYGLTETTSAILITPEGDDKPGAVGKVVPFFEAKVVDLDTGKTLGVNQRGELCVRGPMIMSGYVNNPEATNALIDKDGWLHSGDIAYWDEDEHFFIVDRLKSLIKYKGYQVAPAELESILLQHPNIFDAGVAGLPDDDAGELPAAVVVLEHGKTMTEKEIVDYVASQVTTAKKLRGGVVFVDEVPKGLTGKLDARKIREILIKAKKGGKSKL
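Inhibitors were tested against purified firefly luciferase in a biochemical, low-substrate format (both substrates at 10uM) and luminescence measured with a CCD imager.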
3T3 cytotox = NIH 3T3 cell cytotoxicity; NIH 3T3 viability, CellTiter-Glo ATP luminescence, 48-72 h; Potency, µM (highest dose often 96.7 µM), without a hit: top-dose activity change, negative = cytotoxicity, usual class: inhibitors; 94,000 compounds, 4.3% hits; further: potency means the concentration at half of the fitted maximal effect; nearly all actives have a fitted effect of over 55% in size
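Cytotoxicity is measured as loss of cellular ATP: NIH 3T3 cells (400/well) are exposed to compound for 48 or 72 hr at 37 °C, then CellTiter-Glo luminescence is imaged after 10 min at room temperature.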
IP6K1 inh = IP6K1 kinase inhibition. Q92551. IP6K1 kinase, ADP-Glo luminescence, 2 h; active compounds read low. activity change, % (series mostly up to about 58 µM). 140,000 compounds, 0.81% hits; in the data active means activity change below about -25%
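ADP-Glo luminescence measures ADP made by human IP6K1 during a 2 h RT reaction with ATP/IP6 (mix at 1.3 mM/130 uM); top library doses 57.5 and 19.1 uM final.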
The depositor's hits bear a star; i = inactive; ? = inconclusive; . = no result given; ! = not active in a repeat; [ ] = dose if it differs, or a comment. Compounds with a hit are over-represented: about 7.3% of the library has one in this group of screens. Unless noted, the call rests on the fitted dose curve; in most records, active means well fitted curve in the direction sought with a large enough effect; inconclusive means small, poorly fitted or top-dose-only effect, or another doubt; inactive means no such curve, though single readings can be large; an effect the other way counts as inactive or inconclusive. Unless noted, on the % scale 0 is the no-effect control and ±100 the full control effect.

SMILES	SNCA expr inhib	HEK293 viab	HEK cytotox	Luciferase inh	3T3 cytotox	IP6K1 inh
Cc1cc(C)cc(-c2ccc(CN3CCCC(NC(=O)Nc4ccccc4)C3)cc2)c1 (configuration not stated)	?	-6.8%	?	.	10µM*	-2.5
COC(=O)[C@@H]1Cc2c([nH]c3ccccc23)[C@@H]2C[C@@H](NCCNC(C)=O)C[C@@H](c3ccc(F)c(F)c3)N12	-9.9%	-0.7%	31.6µM*	i	31.6µM*	-15.6
Cc1ccc(CN2CCCCCCNC(=O)CC2c2ccccc2)s1 (configuration not stated)	4.0%	-2.5%	39.8µM*	i	?	2.2
CC(=O)N1CCN(Cc2nc3c(n2Cc2ccccc2)C(=O)N(Cc2cccc(Cl)c2)CCN3)CC1	-23.7%	-10.8%	?	i	-31.1%	-7.4
CC(C)(C)C1CCC2(CC1)NC(=O)N(CC(=O)Nc1ccc3c(c1)OCCO3)C2=O (configuration not stated)	5.4%	3.1%	?	?	28.2µM*	-9.5
COc1ccc(-c2nn(-c3ccccc3)cc2CN2CCCC(C)(O)C2)c(F)c1 (configuration not stated)	7.2%	-2.4%	89.1µM*	i	?	-9.0
O=C(NCc1ccc(F)cc1)c1cn2cc(-c3cccc(C(F)(F)F)c3)sc2n1	11.8%	-17.9%	-24.3%	.	?	11.4
COc1ccc(-c2nc3c(c(-c4ccccc4)n2)CN(C(=O)c2ccccc2Cl)CC3)cc1	-7.9%	?	?	i	?	2.6
O=C(Cc1c[nH]c2ncc(-c3cccnc3)cc12)N1CCN(c2ccccn2)CC1	23.3%[87.6 µM]	-3.6%[87.6 µM]	?	i	?	-7.0
N#Cc1cccc(CN2CCC(c3nc4ccc(F)cc4c(=O)[nH]3)CC2)c1	?	-0.5%	22.4µM*!	i	?	-1.4
Cc1cc(-c2cc3c(ccn3C(C)C)c(C(=O)NCc3c(C)cc(C)[nH]c3=O)n2)ccn1	-4.6%[87.6 µM]	-19.2%[87.6 µM]	44.7µM*	i	44.7µM*	13.6
O=C(c1c[nH]c2ccccc12)N1CCN(c2cc(-c3cccs3)[nH]n2)CC1	0.4%	6.4%	44.7µM*	i	?	20.3
COc1ccc(Nc2ccnc(N3CCC(NC(=O)c4ccc(OC)cc4)CC3)n2)cc1	19.0%	?	?	.	?	7.8
O=C(Nc1ccccc1)N1Cc2[nH]cnc2C[C@H]1c1nc(-c2ccc3c(c2)OCO3)no1	-21.3%[87.6 µM]	?	-26.1%[172 µM]	?	?	13.5
CC(C)CCN1CCC(N2CCN(S(=O)(=O)C(C)C)CC2)C1=O (configuration not stated)	-12.2%	5.3%	i	i	i	7.6
O=C(c1cccs1)N1Cc2[nH]cnc2C[C@H]1c1nc(-c2ccc3ccccc3c2)no1	0.1%[87.6 µM]	-2.0%[87.6 µM]	-22.8%[172 µM]	28.2µM*	?	11.2
NC(=O)N1CCCC(C(=O)N2CCN(c3nsc4ccccc34)CC2)C1 (configuration not stated)	?	?	25.1µM*	i	?	2.1
COc1ccccc1C(=O)N1CCC(N2C(=O)c3c(c(C)nn3-c3ccccc3)C2C2CC2)C1 (configuration not stated)	.	.	39.8µM*	.	?	-5.7
Cc1cccc(CC(=O)N2CCC(Cc3nc(C4CCOCC4)no3)CC2)c1	6.1%	0.9%	?	i	-7.0%	0.2
CN(C)c1ccc(CN2CCNc3cnc(-c4ccccc4)cc3C2)cc1	29.1%[87.6 µM]	-13.2%[87.6 µM]	100µM*	i	?	-13.6
C=CCNC(=O)CCc1nnc(-c2cccc(OC(C)C)c2)[nH]c1=O	29.3%	-0.6%	-2.9%	i	-9.7%	-5.6
CCCn1cnnc1CNC(=O)C1(Oc2ccc(Cl)cc2)CCNCC1	-9.5%	-5.9%	-6.8%	i	0.4%	8.8
O=C(NCCO)c1cccc(-c2cc(Nc3ccc(OC(F)(F)F)cc3)ncn2)c1	.	1.6%	.	.	.	-20.9
Cc1nn2c(c1-c1ccccc1-c1ccccc1)N(C(=O)C1CCOCC1)CCC2	1.3%[87.6 µM]	-4.2%[87.6 µM]	-10.3%[172 µM]	i	?	15.5
COc1cc(F)ccc1-c1cc2c(ccn2CC2CCN(C)CC2)c(N2CCOCC2)n1	-18.3%[87.6 µM]	-12.3%[87.6 µM]	100µM*	i	70.8µM*	10.9
SMILES	SNCA expr inhib	HEK293 viab	HEK cytotox	Luciferase inh	3T3 cytotox	IP6K1 inh
Cc1cccc(-c2cnc3[nH]cc(CC(=O)N4CCOCC4)c3c2)c1	-23.4%[87.6 µM]	-15.0%[87.6 µM]	?	i	?	-11.8
Cn1ncc2c(C(=O)N3CCN(Cc4ccccc4)CC3)cc(-c3ccccc3F)nc21	.	.	39.8µM*	.	?	2.0
O=C(NCC1CC1)c1cccc(OC2CN(Cc3cc(F)c(F)c(F)c3)C2)c1	-7.2%	-22.4%	?	i	?	7.6
CCN1CC(C(=O)NCc2cccc(-c3ccccc3)c2)CCC1=O (configuration not stated)	7.1%	-4.9%	35.5µM*	i	?	-5.6
COc1ccc(-c2cc(CC3(NCc4ccccc4)COC3)no2)cc1	?	-10.3%[87.6 µM]	100µM*	i	?	-7.6
Cc1cccc(-c2cccc(CN3CCC(NC(=O)c4ccccc4F)CC3)c2)c1	?	-6.9%	?	.	39.8µM*	3.8
Cc1ccc(-c2ccccc2CN2CCN(C(=O)c3ccccc3F)CC2)cc1Cl	-5.9%	-13.1%[12.5 µM]	?	.	?	15.8
Cc1cccc(C2c3cc(OCc4nc(C(=O)NC(C)C)co4)ccc3CCN2C(=O)C2CC2)c1 (configuration not stated)	-27.1%	-9.3%	17.8µM*	i	14.1µM*	0.5
CN1CCN(C(=O)[C@@H]2CCC[C@@H](NCc3cccc4c3OCO4)CN(C)C(=O)C2)CC1	0.4%[87.6 µM]	2.4%[87.6 µM]	i	i	-3.8%[138 µM]	-0.5
COc1ccc(-c2cnc3[nH]cc(CC(=O)Nc4ccc(F)c(Cl)c4)c3c2)cc1	30.5%[87.6 µM]	-4.1%[87.6 µM]	?	i	31.6µM*	-20.7
O=C1Nc2ccccc2C1(c1ccc(O)cc1)c1ccc(O)cc1	-8.2%[25.6 µM]	-17.6%[23.9 µM]	.	.	.	5.5
COc1ccc(-c2cc3c(=O)n(CCNC(=O)c4ccc(F)cc4)ccn3n2)cc1	7.6%	-3.4%	?	?	-10.7%	-1.0
Cn1ncc2c(C(=O)NCCc3ccc(Cl)cc3)cc(-c3ccc(Cl)cc3)nc21	?	-8.8%	-17.9%	.	?	2.0
